Experiment [1] can be described thus: small molecules captured by biotinylated probe aFSTL3 – biochemical, small-molecule microarray, fluorescence 635/667, stem cell growth factor project, primary screen (AID 1064).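 Note: measures binding of the biotinylated anti-FSTL3 antibody to printed compounds.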 To be noted: higher = more signal.
The nature of experiment [2]: binders from COS7 lysate, DM2A8 probe, primary screen, torsin A project, cell lysate, small-molecule microarray, fluorescence 635/667 (AID 1065). To be noted: higher = more signal, COS7 lysate expressing mutant human TOR1A.
Experiment [3] in a line: small molecules captured by biotinylated probe aFGF2 – biochemical, small-molecule microarray, fluorescence 635/667, stem cell growth factor project, primary screen (AID 1067).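 Note: measures binding of biotinylated aFGF2 protein to printed compounds on slides; z-score merges feature fluorescence and signal-to-noise across triplicate slides.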 To be noted: higher = more signal.
The nature of experiment [4]: small molecules captured by biotinylated probe aFGF10 – biochemical, small-molecule microarray, fluorescence 635/667, stem cell growth factor project, primary screen (AID 1071).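 Note: score merges 667 nm spot intensity and signal to noise from triplicate slides.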 To be noted: higher = more signal.
Experiment [5] deals with Neurogenic locus notch homolog protein 2 (Homo sapiens) (UniProt Q04721). The experiment is described as follows: small molecules binding Notch2 protein – biochemical, small-molecule microarray, 635 nm fluorescence, stem cell growth factors, primary screen (AID 1073). The note with it: higher = more signal.
Chain of Neurogenic locus notch homolog protein 2 (Homo sapiens) (Q04721 whole entry, looked up, canonical isoform): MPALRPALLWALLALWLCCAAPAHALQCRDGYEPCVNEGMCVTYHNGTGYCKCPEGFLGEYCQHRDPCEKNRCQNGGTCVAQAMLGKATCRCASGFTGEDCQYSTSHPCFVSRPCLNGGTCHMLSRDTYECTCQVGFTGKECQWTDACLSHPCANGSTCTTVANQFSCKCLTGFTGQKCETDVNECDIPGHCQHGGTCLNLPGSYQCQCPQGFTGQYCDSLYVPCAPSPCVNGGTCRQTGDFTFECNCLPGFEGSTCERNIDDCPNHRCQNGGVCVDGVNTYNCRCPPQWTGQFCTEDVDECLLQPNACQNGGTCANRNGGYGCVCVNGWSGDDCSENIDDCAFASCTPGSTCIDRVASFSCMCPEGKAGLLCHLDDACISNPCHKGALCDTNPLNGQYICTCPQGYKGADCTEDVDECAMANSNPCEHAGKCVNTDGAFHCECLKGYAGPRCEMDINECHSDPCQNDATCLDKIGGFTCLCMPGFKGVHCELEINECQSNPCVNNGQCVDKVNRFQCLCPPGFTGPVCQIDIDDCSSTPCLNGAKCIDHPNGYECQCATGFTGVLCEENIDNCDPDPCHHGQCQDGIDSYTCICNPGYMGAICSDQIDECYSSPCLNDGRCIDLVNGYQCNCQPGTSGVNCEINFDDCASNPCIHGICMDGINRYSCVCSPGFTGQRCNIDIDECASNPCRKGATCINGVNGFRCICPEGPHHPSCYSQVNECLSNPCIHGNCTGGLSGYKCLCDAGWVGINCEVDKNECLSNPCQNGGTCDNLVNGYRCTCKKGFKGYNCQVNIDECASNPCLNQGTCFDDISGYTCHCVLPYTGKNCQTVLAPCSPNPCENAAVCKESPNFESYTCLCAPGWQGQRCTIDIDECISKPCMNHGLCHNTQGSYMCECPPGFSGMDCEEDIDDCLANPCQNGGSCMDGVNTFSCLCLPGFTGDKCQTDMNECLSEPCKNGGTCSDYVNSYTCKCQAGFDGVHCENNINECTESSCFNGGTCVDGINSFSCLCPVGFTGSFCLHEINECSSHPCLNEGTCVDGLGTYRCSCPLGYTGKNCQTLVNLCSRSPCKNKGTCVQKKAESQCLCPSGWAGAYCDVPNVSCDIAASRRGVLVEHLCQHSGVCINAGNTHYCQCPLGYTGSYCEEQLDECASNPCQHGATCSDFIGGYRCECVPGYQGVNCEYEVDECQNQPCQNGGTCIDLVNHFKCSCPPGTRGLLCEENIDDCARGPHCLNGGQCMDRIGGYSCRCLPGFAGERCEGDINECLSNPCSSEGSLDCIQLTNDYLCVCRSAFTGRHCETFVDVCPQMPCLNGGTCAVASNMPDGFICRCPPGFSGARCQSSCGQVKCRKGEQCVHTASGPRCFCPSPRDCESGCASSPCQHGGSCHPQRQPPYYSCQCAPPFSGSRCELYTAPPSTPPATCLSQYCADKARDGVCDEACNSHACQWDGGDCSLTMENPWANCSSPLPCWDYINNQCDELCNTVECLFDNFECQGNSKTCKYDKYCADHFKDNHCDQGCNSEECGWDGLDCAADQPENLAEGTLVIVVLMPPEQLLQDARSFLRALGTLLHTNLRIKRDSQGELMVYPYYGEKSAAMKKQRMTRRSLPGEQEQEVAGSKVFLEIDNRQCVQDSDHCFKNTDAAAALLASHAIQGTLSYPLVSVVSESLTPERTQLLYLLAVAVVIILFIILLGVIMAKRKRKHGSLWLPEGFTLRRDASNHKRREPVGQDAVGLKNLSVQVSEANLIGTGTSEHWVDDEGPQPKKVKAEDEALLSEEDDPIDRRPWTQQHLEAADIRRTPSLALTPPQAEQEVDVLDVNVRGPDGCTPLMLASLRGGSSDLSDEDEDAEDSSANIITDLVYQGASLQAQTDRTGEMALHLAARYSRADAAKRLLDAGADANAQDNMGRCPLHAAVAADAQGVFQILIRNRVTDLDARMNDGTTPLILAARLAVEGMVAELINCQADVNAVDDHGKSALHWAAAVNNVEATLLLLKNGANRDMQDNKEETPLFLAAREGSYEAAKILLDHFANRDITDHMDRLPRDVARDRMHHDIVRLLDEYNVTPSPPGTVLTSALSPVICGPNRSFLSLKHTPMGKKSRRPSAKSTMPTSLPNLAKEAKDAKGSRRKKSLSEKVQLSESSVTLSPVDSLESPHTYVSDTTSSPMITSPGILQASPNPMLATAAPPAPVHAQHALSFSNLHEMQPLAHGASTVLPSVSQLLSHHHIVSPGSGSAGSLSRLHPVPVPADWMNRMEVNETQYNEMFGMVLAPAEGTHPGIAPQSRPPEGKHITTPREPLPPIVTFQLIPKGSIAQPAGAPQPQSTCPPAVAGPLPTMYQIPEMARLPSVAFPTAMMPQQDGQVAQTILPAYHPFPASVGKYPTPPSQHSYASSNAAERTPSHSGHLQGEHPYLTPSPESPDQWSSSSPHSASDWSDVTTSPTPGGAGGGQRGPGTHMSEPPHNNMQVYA
Experiment [6] concerns the target Pro-neuregulin-1, membrane-bound isoform (Homo sapiens) (UniProt Q02297). The experiment is described as follows: small molecules binding neuregulin-1 protein – biochemical, small-molecule microarray, fluorescence 635/667, psychiatric disease protein project, primary screen (AID 1075).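 Note: score combines 667 nm spot fluorescence with signal to noise.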 The note with it: NRG1 binding, 635 nm fluorescence, higher = more signal.
Experiment [7] has as its system Neuregulin-1 EGF-like domain. Nature of the experiment: small molecules binding NRG1 EGF domain – biochemical, small-molecule microarray, 635 nm fluorescence, primary screen (AID 1081).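 Note: binding of the protein to compounds printed on small-molecule microarray slides.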 The note with it: higher = more signal.
Experiment [8] in a line: FRG1 expression reporter modulators in myotubes – cell-based, C2C12 myotubes, firefly/Renilla luciferase, luminescence, FRG1 inhibition for FSHD, primary screen (AID 1084). The note with it: FRG1 promoter luciferase, higher = more signal, called active from +8 up or from −8 down.
The nature of experiment [9]: small molecules captured by biotinylated probe aFST – biochemical, small-molecule microarray, fluorescence 635/667, stem cell growth factor project, primary screen (AID 1086).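 Note: score merges 667 nm fluorescence with signal-to-noise of each printed compound spot.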 To be noted: higher = more signal.
The nature of experiment [10]: binders of probe aHhip on microarray, primary screen, stem cell growth factor project, biochemical, small-molecule microarray, fluorescence 635/667 (AID 1087).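 Note: score merges spot fluorescence at 667nm with spot signal to noise ratio.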 To be noted: higher = more signal.

Calls of active or inactive are those of the source.

Chain of Pro-neuregulin-1, membrane-bound isoform (Homo sapiens) (Q02297 whole entry, looked up, the tested form may be a part, canonical isoform): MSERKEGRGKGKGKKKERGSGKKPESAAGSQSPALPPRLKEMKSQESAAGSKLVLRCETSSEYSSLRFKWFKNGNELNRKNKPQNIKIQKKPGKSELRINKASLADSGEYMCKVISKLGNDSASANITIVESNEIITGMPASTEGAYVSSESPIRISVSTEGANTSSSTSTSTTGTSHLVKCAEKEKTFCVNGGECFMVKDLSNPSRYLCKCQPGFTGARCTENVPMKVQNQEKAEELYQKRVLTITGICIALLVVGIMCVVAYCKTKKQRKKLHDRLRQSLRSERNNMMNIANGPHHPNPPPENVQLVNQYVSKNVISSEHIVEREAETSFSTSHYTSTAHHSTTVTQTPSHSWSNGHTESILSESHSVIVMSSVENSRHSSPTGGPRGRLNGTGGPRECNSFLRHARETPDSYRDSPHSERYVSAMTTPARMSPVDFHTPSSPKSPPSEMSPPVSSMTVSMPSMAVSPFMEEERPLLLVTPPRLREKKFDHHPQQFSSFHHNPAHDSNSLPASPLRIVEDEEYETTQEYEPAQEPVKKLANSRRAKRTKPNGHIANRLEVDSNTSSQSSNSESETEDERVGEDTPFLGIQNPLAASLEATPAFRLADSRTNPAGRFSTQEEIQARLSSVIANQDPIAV

In the case of `COC(=O)[C@H](Cc1ccccc1)N1CC(C)(OC)O[C@@H](Cc2ccccc2)[C@H]1/C=C/C1CC1` (stereo not given in full), the composite z-score in [1] was 0.016; in experiment [2], 0.12; in [3] it was -0.073; in experiment [4], -0.194; in [5], 0.144; in experiment [6], 0.0246. Besides, the composite z-score in experiment [7] is 0.484; in [9] it was -0.205; in [10], -0.331. In experiment [8], the z-score was -0.218 (inactive).

As to `C=C(C(=O)CC[C@@H](OC(=O)c1ccccc1-c1ccccc1C(=O)O)c1ccc(OCCO)cc1)C(C)C`, the composite z-score in [1] is -0.49; in [2], 0.235; in experiment [3], 0.0129; in [4] it was 1.11; in experiment [5], 0.52; in experiment [6] it was 0.551. Besides, the composite z-score in [7] came out at 0.512; in experiment [9], 0.136; in [10], 0.245. The z-score in experiment [8] was 2.12 (inactive).

Consider `COC(=O)[C@@]1(Cc2ccc(F)cc2)[C@H]2c3cc(C(=O)N(C)C)n(CCF)c3C[C@H]2CN1C(=O)c1ccccc1`, for which the composite z-score turned out to be 0.267 in [1]; 0.0612 in experiment [2]; 0.131 in experiment [3]; 0.623 in experiment [4]; 1.22 in [5]; 1.83 in experiment [6]. Also, the composite z-score in experiment [7] was found to be 1.06; in experiment [9], 0.329; in [10], 0.0274. The z-score in experiment [8] was -1.3 (inactive).

With `CCOC(=O)C[C@H]1[C@H](OC(=O)c2cc3ccccc3oc2=O)[C@@H](NC(=O)Cc2ccc(OC)cc2)c2cc(OCCCO)ccc2N1C(=O)Cc1ccc(OC)cc1`, the composite z-score was -0.545 in experiment [1]; 0.58 in [2]; -0.125 in experiment [3]; 0.527 in experiment [4]; 0.791 in experiment [5]; 0.185 in [6]. Further, the composite z-score is 0.507 in [7], 1.43 in experiment [9] and -0.179 in [10]. Besides, the z-score in [8] was -1.39 (inactive).

Consider `CCOC(=O)C[C@H]1[C@H](OC(=O)c2cc3ccccc3oc2=O)[C@@H](NC(=O)c2ccc(-c3ccccc3)cc2)c2cc(OCCCO)ccc2N1C(=O)Cc1ccc(OC)cc1`, for which the composite z-score was -0.428 in experiment [1]; 0.0922 in experiment [2]; -0.0667 in [3]; 0.67 in [4]; 0.992 in experiment [5]; 0.178 in experiment [6]. Moreover, the figures for the composite z-score in [7], in experiment [9] and in experiment [10] were 1.18, 0.494 and -0.132, respectively. For the same molecule, the z-score in experiment [8] was 0.228 (inactive).

As for `C=C(/C=C\CNS(=O)(=O)c1ccc(C)cc1)[C@H](O)[C@H]1CCCN1S(=O)(=O)c1ccccc1[N+](=O)[O-]`, the composite z-score in experiment [1] is -0.0107; in [2] it was 0.014; in experiment [3], -0.114; in experiment [4], 0.108; in experiment [5], 0.361; in experiment [6], 0.618. Further, the composite z-score in experiment [7] is 0.577; in experiment [9], -0.105; in experiment [10] it was 0.0373. For the same molecule, the z-score in experiment [8] is -4.49 (inactive).

Turning to `CC[C@@H](O[Si](C#C[Si](C(C)C)(C(C)C)C(C)C)(C(C)C)C(C)C)c1cn([C@H](C)c2ccccc2)nn1`, the composite z-score is -0.51 in experiment [1]; 0.488 in experiment [2]; -0.0797 in experiment [3]; 0.663 in experiment [4]; 0.728 in [5]; 0.284 in [6]. Also, the composite z-score amounted to 0.739 in experiment [7], 0.129 in experiment [9] and 0.115 in experiment [10]. Moreover, the z-score in [8] is -0.0777 (inactive).

Source of the values: PubChem BioAssay.
